Entries with a potency or affinity are not part of this list. The source made the active and inactive calls.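 Rule for the calls: active = signal drop with fitted half-maximal dose at most twice the top valid dose, active in every repeat; inconclusive = repeats disagree, or flat partial inhibition, or poor fit; inactive = inactive in every repeat, including opposite effects.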
Each compound was assayed against Caspase-3 (Homo sapiens) (UniProt P42574) (assay: caspase-3 enzyme inhibitors, selectivity check, dose response, selectivity assay for caspase-6 allosteric inhibitor project, biochemical, fluorescence, cherry-picked samples (AID 743291)). Conditions: Recombinant caspase-3, Z-DEVD-R110 cleavage fluorescence; series mostly up to 35 µM; activity change, negative = inhibition: at the top concentration.
Sequence of Caspase-3 (Homo sapiens) (P42574 whole entry, looked up): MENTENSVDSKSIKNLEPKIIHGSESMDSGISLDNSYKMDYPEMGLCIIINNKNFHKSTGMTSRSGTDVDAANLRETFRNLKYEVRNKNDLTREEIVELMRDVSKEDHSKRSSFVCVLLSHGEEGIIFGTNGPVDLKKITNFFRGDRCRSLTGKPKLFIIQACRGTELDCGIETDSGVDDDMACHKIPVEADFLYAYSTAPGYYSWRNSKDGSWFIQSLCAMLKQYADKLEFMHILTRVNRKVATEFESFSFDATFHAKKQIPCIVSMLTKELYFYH

Activity change, negative = inhibition, inactive:
Cc1oc2c(cc(NS(=O)(=O)c3ccc(C(C)C)cc3)c3ccccc32)c1C(=O)O 1.41%, CN(CC(=O)Nc1ccccc1Cl)C(=O)COC(=O)c1ccc([N+](=O)[O-])s1 2.73%, Oc1cc(O)cc(C=Cc2ccc(O)c(O)c2)c1 0.444%, CCCCN(C(=O)c1cccc(-n2cccc2)c1)c1c(N)n(Cc2ccccc2)c(=O)[nH]c1=O 0.487%, CCOC(=O)c1sc2nc(OCCN3CCOCC3)cc(C)c2c1N -0.914%, O=C(O)/C(=C\c1ccc(Cl)c([N+](=O)[O-])c1)c1ccc(S(=O)(=O)N2CCCC2)s1 2.29%, CN(C)CCCNc1cc(O)c2ncccc2c1 4.7%, CCCc1nc2c(=O)n(C)c(=O)nc-2n(C)n1 0.922%, Oc1cc(NCCc2cccnc2)cc2cccnc12 -1.7%, COc1ccc(NC(=O)CN(C)C(=O)c2cccc(-n3cccc3)c2)cc1 0.781%, COc1ccc(S(=O)(=O)Nc2cc(Sc3ncn[nH]3)c(O)c3ccccc23)cc1 0.674%, O=C(O)CC(CCc1ccccc1)OC1OC(CO)C(O)C(O)C1O (stereo unspecified) 0.587%, CC(CNc1ccccc1O)C(=O)O (stereo unspecified) -2.67%, COc1cc(C)c2c(c1C=O)Oc1c(c(C)c(O)c3c1C(O)OC3=O)OC2=O (stereo unspecified) 4.05%, O=C(O)Cc1ccc(-n2cccc2)cc1 2.88%, COCCn1c2nc(=O)n(-c3ccccc3)c(=O)c-2nc2ccccc21 0.556%, Oc1cc2c(cc1O)[C@H]1c3ccc(O)c(O)c3OC[C@@]1(O)C2 -5.9%, Cc1ccc(S(=O)(=O)Nc2csc(C)c2C(=O)O)cc1 -1.28%, O=c1ccc2c(-c3ccccc3S(=O)(=O)O)c3ccc(O)c(O)c3oc-2c1O -15.3%, O=C(O)CCc1ccc(-c2ccc(Br)cc2)n1CC(=O)O 3.3%, O=c1[nH]c(Nc2ccccc2Cl)cc2ccccc12 -3.15%
